Results filed as inconclusive are left out. A call without a number means that no potency is given here. Values without a mark were called inactive. The source made the active and inactive calls. The call rests on the fitted dose curve; in most records, active means well fitted inhibition curve with a large enough effect; inconclusive means small, poorly fitted or top-dose-only effect; inactive means no such curve, though single readings can be large or run the other way.
These molecules were tested on Zika virus NS2B-NS3 protease (unlinked complex) (assay: Primary screen GU Rhodamine qHTS for Zika virus inhibitors: Unlinked NS2B-NS3 protease assay (AID 1347159; further: nearly all actives have a fitted effect of over 60% in size)). Settings: Recombinant ZIKV NS2B-NS3 protease, Rhodamine110 substrate fluorescence; series mostly up to 107 µM.
Excerpt: Avindra Nath, Ph.D., National Institute of Neurological Disorders and Stroke (NINDS), Bethesda, MD
Radhakrishnan Padmanabhan, Ph.D., Georgetown University (GU), Washington D.C.
Zika Virus causes congenital defects, including microcephaly and is associated with Guillain-Barre syndrome, eningoencephalitis and myelitis in infected adult. […] Using a target-based approach, we hope to establish a screening paradigm to uncover novel, cell-active NS2B-NS3 protease (Zika Virus) specific inhibitors from NCATS' collection of small molecules using qHTS.
Four assay panel was created to identify potential Zika Virus inhibitors. Namely, (1) GU unlinked NS2B-NS3 AMC tagged protease qHTS, (2) GU unlinked NS2B-NS3 Rhodamine tagged protease qHTS, (3) NINDS linked NS2B-NS3 AMC tagged protease qHTS, (4) NINDS linked NS2B-NS3 Rhodamine tagged protease qHTS. Active compounds were re-acquired and re-screened to confirm inhibition. Inhibitors were further screened against various confirmatory and counterscreens in dose response format.
Early Translation Branch (ETB)
National Center for Advancing Translational Sciences (NCATS), Rockville, MD
National Institute of Health (NIH), Bethesda, Maryland
Padmanabhan lab provided the NS2B hydrophilic domain and NS3 protease domain in a noncovalent complex used for the unlinked assay. Control compound aprotinin is obtained from Thermo Scientific (#78432; Waltham, Massachusetts). Rhodamine110 substrate ([N-Cbz]-Nle-Lys-Arg-Arg-Rhod110-Arg-Arg-Lys-Nle-[N-Cbz]) was purchased from either Genscript or Bachem.
1536-well Protease (Rhodamine110 Substrate) Assay:
Briefly, 3 microL of enzyme (25 nM final concentration), in assay buffer (10 mM Tris-HCl pH 8.0 with 0.01% Tween 20) were dispensed into a 1,536-well solid-bottom black plate (Greiner Bio One, Monroe, NC). Twenty-three nL of compounds (final concentration range 7.28 nM to 114 microM) or control Aprotinin (final concentration range 3.47 nM to 114 microM) were transferred via Wako Pin-tool (Wako Automation, Richmond, VA). Samples were incubated (room temperature, protected from light) for 15 minutes followed by a 1 microL Rhodamine110 substrate addition (1.5 microM final concentration). Plates were then immediately read on a ViewLux High-throughput CCD imager (PerkinElmer, Waltham, MA) equipped with FITC fluorescence optics (480(20) nm excitation, 540(25) nm emission), then incubated (room temperature, protected from light) for 15 minutes (~15% conversion). The change in fluorescence intensity over the 15-minute reaction period was normalized against no-inhibitor and no-enzyme controls and the resulting percent inhibition data were fitted to a 4-parameter Hill equation. Aprotinin was used as intraplate control.
Potency means the concentration at half of the fitted maximal effect.

| SMILES | activity change, negative = inhibition | Potency |
| --- | --- | --- |
| C[C@@H]1O[C@@H](O[C@H]2[C@H](OC(=O)[C@]34CCC(C)(C)C[C@H]3C3=CCC5[C@@]6(C)C[C@H](O)[C@H](O[C@@H]7O[C@H](CO)[C@@H](O)[C@H](O)[C@H]7O)[C@](CO)(C(=O)O)C6CC[C@@]5(C)[C@]3(C)C[C@H]4O)OC[C@H](O)[C@@H]2O)[C@H](O)[C@H](O)[C@H]1O[C@@H]1OC[C@@H](O)[C@H](O[C@@H]2OC[C@](O)(CO)[C@H]2O)[C@H]1O (stereo not given in full) | 10.7% [at 19.1 µM] | – |
| Nc1nc2c(cnn2CCCc2ccc(O)cc2)c2nc(-c3ccco3)nn12 | – | inactive |
| C/C(=C\CO[C@@H]1O[C@H](CO[C@H]2OC[C@](O)(CO)[C@H]2O)[C@@H](O)[C@H](O)[C@H]1O)C(C)(C)O | – | inactive |
| COc1cc(CN(CCN)C(=O)c2cccs2)ccc1OCc1ccccc1 | – | inactive |
| N#Cc1ccc(N2N=C3c4ccc(C(=O)O)cc4CC[C@@H]3[C@@H]2C2CCCC2)cc1Cl | – | 1.41 µM (active) |
| C=CC(=O)N1CCCC(n2nc(-c3ccc(Oc4ccccc4)cc3)c3c(N)ncnc32)C1 (stereo not given) | – | inactive |
| NCC(CNc1nc(Nc2cccc(NC(=O)N3CCCC3)c2)ncc1I)C(=O)c1cccs1 (stereo not given) | – | inactive |
| COc1ccc(-c2ccccc2)cc1NS(=O)(=O)c1cc(Cl)cc(Cl)c1O | – | 1.41 µM (active) |
| O=C(NCc1ccc(OC(F)(F)F)cc1)C1c2c(F)cccc2C(=O)N1CCc1ccccn1 (stereo not given) | – | inactive |
| C=C(C)C(=O)OC1CC(CO)CCC/C(CO)=C/C2OC(=O)C(=C)C21 (stereo not given) | – | inactive |
| COC1=CC(=O)C[C@@H](C)[C@@]12Oc1c(Cl)c(OC)cc(OC)c1C2=O | – | inactive |
| O=C(N[C@H]1CCN(C(=O)c2cc(C(F)(F)F)cc(C(F)(F)F)c2)[C@H](Cc2ccc(Cl)cc2)C1)c1ccnc2ccccc12 | – | inactive |
| CCN1CCC[C@@H]1CNC(=O)c1ccc2c(c1)NC(=O)c1cccc(C)c1S2 | – | inactive |
| CC(=O)OC1CC(O)(C(C)C)C2C(OC(=O)c3ccc(O)cc3)C=C(C)C(=O)CC12C (stereo not given) | – | inactive |
| CN(CC1COCCO1)S(=O)(=O)Nc1ccc2ccc3ncc(-c4cnn(C)c4)cc3c(=O)c2c1 (stereo not given) | – | inactive |
| CC(C)(C)c1ccc(-c2nc3c(N4CCN(Cc5ccc6nccnc6c5)CC4)cccc3[nH]2)cc1 | – | inactive |
| COc1cc2c(cc1-c1c(C)noc1C)ncc1[nH]c(=O)n(C(C)c3ccccn3)c12 (stereo not given) | – | inactive |
| CC(=O)O[C@@H]1[C@@H](OC(C)=O)[C@H](C)O[C@@H](O[C@H]2[C@@H]3C=CO[C@@H](O[C@@H]4O[C@H](CO)[C@@H](O)[C@H](O)[C@H]4O)[C@@H]3[C@@]3(CO)O[C@@H]23)[C@@H]1OC(=O)/C=C/c1ccccc1 | – | inactive |
| O=C(Nc1ccccc1C(=O)NC1CCCCNC1=O)c1cc2ccccc2s1 (stereo not given) | – | 31.6 µM (active) |
| O=C(C(Cc1cccc(C(F)(F)F)c1)NS(=O)(=O)c1cc(F)c2c(c1)CCNC2)N1CCCC1 (stereo not given) | – | inactive |

| SMILES | activity change, negative = inhibition | Potency |
| --- | --- | --- |
| CC1(C)CC[C@]23CO[C@@]4(CCC5[C@@]6(C)CC[C@H](O[C@@H]7OC[C@H](O[C@@H]8O[C@H](CO)[C@@H](O)[C@H](O)[C@H]8O[C@@H]8OC[C@@H](O)[C@H](O)[C@H]8O)[C@H](O)[C@H]7O)[C@@](C)(CO)C6CC[C@@]5(C)[C@]4(C)CC2=O)[C@@H]3C1 (stereo not given in full) | – | inactive |
| CC/C(C)=C/C(=O)OC1C(OC2(C)CCC3C(C4C(C)CCC42)C3(C)C)OC(C)C(O)C1O (stereo not given) | – | 14.1 µM (active) |
| COC(=O)CC[C@@H](C)C1CCC2C3CCC4C[C@H](OC(C)=O)CCC4(C)C3C[C@H](O)C21C (stereo not given in full) | – | inactive |
| NC(=O)c1ccccc1Nc1ccnc(Nc2cccc(O)c2)n1 | – | inactive |
| O=C(NCC(=O)N1CCCC1)Nc1ccc2cnccc2c1 | – | inactive |
| Cc1cc(NC(=O)c2cccc(NC(=O)/C=C/CN(C)C)c2)ccc1Nc1nccc(-c2cccnc2)n1 | – | inactive |
| CC(=O)C1=C(O)C=C2Oc3c(C(C)=O)c(O)c(C)c(O)c3[C@]2(C)C1=O | – | 31.6 µM (active) |
| N#Cc1ccc(O[C@@H]2c3ccccc3C[C@H]2N2CCC[C@@H](N)C2)c(Cl)c1 | – | inactive |
| CC[N+]1(C/C2=C/CCCCCC2)CCC(NC(=O)C2c3cc(Cl)ccc3Oc3ccc(Cl)cc32)CC1 (stereo not given) | – | inactive |
| C=C1CC2OC(=O)C(=C)C2C(OC(=O)/C(C)=C\C)CC2(C)OC1=CC2=O (stereo not given) | – | inactive |
| Nc1nc(Nc2ccc3c(c2)CCC(N2CCCC2)CC3)nn1-c1cc2c(nn1)-c1ccccc1CCC2 (stereo not given) | – | 50.1 µM (active) |
| CCN(CC)CCCS(=O)(=O)N[C@H](CCc1ccccc1)c1nc(Cc2ccc(Br)cc2)no1 | – | inactive |
| C=C(C)Cn1c(SCC(=O)c2cccs2)nc2sc3c(c2c1=O)CCCC3 | – | inactive |
| CC(C)(C)[C@H](NC(=O)c1ccc(N)c(Cl)c1)C(=O)N1CCC[C@H]1C(=O)N[C@H](C#N)CC(=O)O | – | inactive |
| CCc1cnc(N2CCC(c3nc(COc4ccc(-n5cnnn5)cc4)cs3)CC2)nc1 | – | inactive |
| CCOC(=O)C1=Cc2ccc(C(F)(F)C(F)(F)F)cc2N=C(N)C1 | – | inactive |
| COc1ccc([C@H]2OC[C@H]3O[C@@H](O[C@H]4[C@@H]2NC[C@@H]4O)[C@H](O)[C@H]3O)cc1 | – | inactive |
| C=CC1(C)CC(O)C(C(=C)C(=O)OC)C(O)C1C(=C)CO (stereo not given) | – | inactive |
| C[C@@H]1C[C@H](C)CN(CCC(=O)Nc2ccc(Br)cc2)C1 | – | inactive |
| COC1CCN(c2cccc(-c3cc(NC(C)=O)nc(-n4nc(C)cc4C)n3)n2)CC1 | – | inactive |
